In PubChem BioAssay (NCI):
This is part of a sample that, as a whole, favours compounds with a hit. Of some 83,000 tested, about 20% had one in any assay.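 Note: values are percent growth. 100 is the growth of untreated cells, values between 100 and 0 indicate rising inhibition; between -100 and 0 indicates cell death.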 Values without a mark were called inactive. The source made the active and inactive calls. How the source made its calls: active means growth percent below 10; inactive means the rest.

Experiments:
Test in all cases: NCI-60 one-dose screen, 48 h (100 = growth as untreated, 0 = no growth, -100 = all killed)
Conditions in all cases: 10 µM unless noted
DU-145 prostate = test system: DU-145 prostate
K-562 leukemia = test system: K-562 leukemia
MALME-3M melanoma = test system: MALME-3M melanoma
MDA-MB-231 breast = test system: MDA-MB-231 breast
RXF 393 renal = test system: RXF 393 renal
SF-268 CNS = test system: SF-268 CNS
SF-295 CNS = test system: SF-295 CNS
SF-539 CNS = test system: SF-539 CNS
UACC-257 melanoma = test system: UACC-257 melanoma
M14 melanoma = test system: M14 melanoma
HCT-15 colon = test system: HCT-15 colon
HT29 colon = test system: HT29 colon
SNB-75 CNS = test system: SNB-75 CNS
SNB-19 CNS = test system: SNB-19 CNS
U251 CNS = test system: U251 CNS
PC-3 prostate = test system: PC-3 prostate
SK-MEL-5 melanoma = test system: SK-MEL-5 melanoma
UACC-62 melanoma = test system: UACC-62 melanoma
LOX IMVI melanoma = test system: LOX IMVI melanoma
SK-MEL-28 melanoma = test system: SK-MEL-28 melanoma

Question: How did the growth (DU-145 prostate) turn out when COC(=O)[C@]12CC[C@@H](C)[C@H](C)[C@@H]1C1=CC[C@@H]3[C@@]4(C)C(C=O)=C[C@@](C)(COC(=O)c5ccco5)[C@@H]4C(=O)C[C@@]3(C)[C@]1(C)CC2 was run?
Answer: The growth was 42%.

Question: What about the growth (K-562 leukemia) of the same molecule?
Answer: The growth was 22.7%.

Question: And the growth (MALME-3M melanoma)?
Answer: Its growth is -17% (active).

Question: What about the growth (MDA-MB-231 breast) of the same molecule?
Answer: Its growth is 39.4%.

Question: What about the growth (RXF 393 renal) of the same molecule?
Answer: The growth was 47.6%.

Question: And the growth (SF-268 CNS)?
Answer: The growth was 44.9%.

Question: And the growth (SF-295 CNS)?
Answer: The growth was 34.4%.

Question: What about the growth (SF-539 CNS) of the same molecule?
Answer: Its growth is 57.7%.

Question: And the growth (UACC-257 melanoma)?
Answer: The growth was -38.9% (active).

Question: And the growth (M14 melanoma)?
Answer: Its growth is 6.34% (active).

Question: And the growth (HCT-15 colon)?
Answer: Its growth is 25.2%.

Question: And the growth (HT29 colon)?
Answer: Its growth is 29.9%.

Question: What about the growth (SNB-75 CNS) of the same molecule?
Answer: The growth was 34.8%.

Question: What about the growth (SNB-19 CNS) of the same molecule?
Answer: The growth was 39.7%.

Question: What about the growth (U251 CNS) of the same molecule?
Answer: Its growth is 33.9%.

Question: What about the growth (PC-3 prostate) of the same molecule?
Answer: The growth was 11.1%.

Question: What about the growth (SK-MEL-5 melanoma) of the same molecule?
Answer: Its growth is -84.8% (active).

Question: What about the growth (UACC-62 melanoma) of the same molecule?
Answer: The growth was -23.8% (active).

Question: And the growth (LOX IMVI melanoma)?
Answer: Its growth is 26.6%.

Question: What about the growth (SK-MEL-28 melanoma) of the same molecule?
Answer: The growth was 24.9%.

Question: Which growth (DU-145 prostate) does the source give for COc1ccc2occ(C3=C(c4c[nH]c5ccccc45)C(=O)N(O)C3=O)c2c1 here?
Answer: Its growth is 102%.

Question: And the growth (K-562 leukemia)?
Answer: The growth was 87.3%.

Question: What about the growth (MALME-3M melanoma) of the same molecule?
Answer: The growth was 112%.

Question: And the growth (MDA-MB-231 breast)?
Answer: Its growth is 69%.

Question: What about the growth (RXF 393 renal) of the same molecule?
Answer: Its growth is 107%.

Question: What about the growth (SF-268 CNS) of the same molecule?
Answer: Its growth is 91.8%.

Question: And the growth (SF-295 CNS)?
Answer: Its growth is 105%.

Question: And the growth (SF-539 CNS)?
Answer: Its growth is 102%.

Question: What about the growth (UACC-257 melanoma) of the same molecule?
Answer: The growth was 99%.

Question: What about the growth (M14 melanoma) of the same molecule?
Answer: The growth was 94.2%.

Question: What about the growth (HCT-15 colon) of the same molecule?
Answer: Its growth is 100%.

Question: What about the growth (HT29 colon) of the same molecule?
Answer: Its growth is 99.7%.

Question: And the growth (SNB-75 CNS)?
Answer: The growth was 99.7%.

Question: What about the growth (SNB-19 CNS) of the same molecule?
Answer: The growth was 91.8%.

Question: What about the growth (U251 CNS) of the same molecule?
Answer: The growth was 91.7%.

Question: What about the growth (PC-3 prostate) of the same molecule?
Answer: Its growth is 81.3%.

Question: And the growth (SK-MEL-5 melanoma)?
Answer: Its growth is 92.7%.

Question: What about the growth (UACC-62 melanoma) of the same molecule?
Answer: The growth was 80.2%.

Question: And the growth (LOX IMVI melanoma)?
Answer: Its growth is 58.4%.

Question: And the growth (SK-MEL-28 melanoma)?
Answer: Its growth is 114%.

Question: What does the source list for CCc1ccccc1-n1c(-c2ccc(Cl)cc2)cc(-c2ccc(Cl)cc2)c(C#N)c1=O?
Answer: growth (DU-145 prostate): 77.1%; growth (K-562 leukemia): 66.1%; growth (MALME-3M melanoma): 90.8%; growth (MDA-MB-231 breast): 101%; growth (RXF 393 renal): 93.3%; growth (SF-268 CNS): 83.6%; growth (SF-295 CNS): 89%; growth (SF-539 CNS): 104%; growth (UACC-257 melanoma): 98.6%; growth (M14 melanoma): 85.3%; growth (HCT-15 colon): 84.3%; growth (HT29 colon): 84.4%; growth (SNB-75 CNS): 98.6%; growth (SNB-19 CNS): 109%; growth (U251 CNS): 84.9%; growth (PC-3 prostate): 76.4%; growth (SK-MEL-5 melanoma): 88.7%; growth (UACC-62 melanoma): 84.8%; growth (LOX IMVI melanoma): 82.4%; growth (SK-MEL-28 melanoma): 99.4%

Question: Which results are given for COc1ccc(/C=N/C2=C(C#N)C(c3ccc(OC)cc3)c3ccc4ccccc4c3O2)cc1 (stereo not given)?
Answer: growth (DU-145 prostate): 97.7%; growth (K-562 leukemia): 23.4%; growth (MALME-3M melanoma): 74.2%; growth (MDA-MB-231 breast): 53.5%; growth (RXF 393 renal): 84.8%; growth (SF-268 CNS): 77.2%; growth (SF-295 CNS): 88.6%; growth (SF-539 CNS): 79.5%; growth (UACC-257 melanoma): 92.1%; growth (M14 melanoma): 69.7%; growth (HCT-15 colon): 44.3%; growth (HT29 colon): 123%; growth (SNB-75 CNS): 45.5%; growth (SNB-19 CNS): 80%; growth (U251 CNS): 84.5%; growth (PC-3 prostate): 70%; growth (SK-MEL-5 melanoma): 70.4%; growth (UACC-62 melanoma): 57.8%; growth (LOX IMVI melanoma): 72.6%; growth (SK-MEL-28 melanoma): 79.7%

Question: Cc1ccc(C(=O)CSc2nc(-c3ccc(Br)cc3)c(C#N)c(=O)[nH]2)cc1 was tested. Which growth (DU-145 prostate) did it give?
Answer: The growth was 104%.

Question: And the growth (K-562 leukemia)?
Answer: The growth was 53.3%.

Question: And the growth (MALME-3M melanoma)?
Answer: Its growth is 93%.

Question: And the growth (MDA-MB-231 breast)?
Answer: Its growth is 96.4%.

Question: And the growth (RXF 393 renal)?
Answer: The growth was 99.1%.

Question: And the growth (SF-268 CNS)?
Answer: Its growth is 97.5%.

Question: And the growth (SF-295 CNS)?
Answer: Its growth is 106%.

Question: What about the growth (SF-539 CNS) of the same molecule?
Answer: Its growth is 94.8%.

Question: What about the growth (UACC-257 melanoma) of the same molecule?
Answer: The growth was 98.7%.

Question: And the growth (M14 melanoma)?
Answer: Its growth is 92.7%.

Question: And the growth (HCT-15 colon)?
Answer: The growth was 105%.

Question: And the growth (HT29 colon)?
Answer: Its growth is 93.9%.

Question: And the growth (SNB-75 CNS)?
Answer: Its growth is 64.5%.

Question: And the growth (SNB-19 CNS)?
Answer: Its growth is 96.7%.

Question: And the growth (U251 CNS)?
Answer: The growth was 105%.

Question: And the growth (PC-3 prostate)?
Answer: The growth was 90.9%.

Question: What about the growth (SK-MEL-5 melanoma) of the same molecule?
Answer: Its growth is 97.2%.

Question: And the growth (UACC-62 melanoma)?
Answer: Its growth is 97.1%.

Question: What about the growth (LOX IMVI melanoma) of the same molecule?
Answer: Its growth is 98%.

Question: What about the growth (SK-MEL-28 melanoma) of the same molecule?
Answer: Its growth is 101%.

Question: With N=C1C(c2nc(-c3ccc(Br)cc3)cs2)=C(O)CN1Cc1cccnc1 as the molecule, how does the growth (DU-145 prostate) read?
Answer: Its growth is 11.9%.

Question: And the growth (K-562 leukemia)?
Answer: The growth was 49.8%.

Question: What about the growth (MALME-3M melanoma) of the same molecule?
Answer: The growth was 34.1%.

Question: What about the growth (MDA-MB-231 breast) of the same molecule?
Answer: Its growth is 78.7%.

Question: And the growth (RXF 393 renal)?
Answer: Its growth is 67.1%.

Question: And the growth (SF-268 CNS)?
Answer: Its growth is 38%.

Question: And the growth (SF-295 CNS)?
Answer: The growth was 37.2%.

Question: What about the growth (SF-539 CNS) of the same molecule?
Answer: Its growth is 60.5%.

Question: What about the growth (UACC-257 melanoma) of the same molecule?
Answer: The growth was 81%.

Question: What about the growth (M14 melanoma) of the same molecule?
Answer: The growth was 69.3%.

Question: And the growth (HCT-15 colon)?
Answer: The growth was 87.5%.

Question: And the growth (HT29 colon)?
Answer: Its growth is 65.4%.

Question: And the growth (SNB-75 CNS)?
Answer: The growth was 15.5%.

Question: What about the growth (SNB-19 CNS) of the same molecule?
Answer: The growth was 75.9%.

Question: And the growth (U251 CNS)?
Answer: The growth was 56.7%.

Question: What about the growth (PC-3 prostate) of the same molecule?
Answer: Its growth is -6.43% (active).

Question: What about the growth (SK-MEL-5 melanoma) of the same molecule?
Answer: Its growth is 79.6%.

Question: And the growth (UACC-62 melanoma)?
Answer: The growth was 78.2%.

Question: And the growth (LOX IMVI melanoma)?
Answer: Its growth is 85.3%.

Question: And the growth (SK-MEL-28 melanoma)?
Answer: The growth was 48.5%.

Question: Which results are given for Cc1cc(Cl)nc(NCc2cc(Nc3ccnc4cc(Cl)ccc34)ccc2F)n1?
Answer: growth (DU-145 prostate): 52.3%; growth (K-562 leukemia): 26.9%; growth (MALME-3M melanoma): 77.2%; growth (MDA-MB-231 breast): 54.4%; growth (RXF 393 renal): 61.2%; growth (SF-268 CNS): 58.2%; growth (SF-295 CNS): 69.5%; growth (SF-539 CNS): 70.5%; growth (UACC-257 melanoma): 64.2%; growth (M14 melanoma): 60.9%; growth (HCT-15 colon): 11.7%; growth (HT29 colon): 9.26% (active); growth (SNB-75 CNS): 83.3%; growth (SNB-19 CNS): 80.6%; growth (U251 CNS): 48.9%; growth (PC-3 prostate): 52.7%; growth (SK-MEL-5 melanoma): 56.5%; growth (UACC-62 melanoma): 70.7%; growth (LOX IMVI melanoma): 10.4%; growth (SK-MEL-28 melanoma): 94.1%
